# Results taken from PMC5540273 (PLoS ONE, 2017).
# What was measured:
# Conditions in all cases: concentration: 1 μM, replicates: in singlicate; n = 1
# [1] = tested on: PIK3C2G
# [2] = tested on: PIK3CA
# [3] = tested on: PIK3CB
# [4] = tested on: PIK3CD
# [5] = tested on: PIK3CG
# [6] = tested on: T1, PIK4CB
# T1 construct: gene PI4KB
# [7] = tested on: PIKFYVE
# [8] = tested on: PIM1
# [9] = tested on: PIM2
# [10] = tested on: PIM3
# [11] = tested on: PIP5K1A
# [12] = tested on: PIP5K1C
# [13] = tested on: PIP5K2B
# [14] = tested on: T2, PIP5K2C
# T2 construct: gene PIP4K2C
# [15] = tested on: T3, PKAC-alpha
# T3 construct: gene PRKACA
# [16] = tested on: T4, PKAC-beta
# T4 construct: gene PRKACB
# [17] = tested on: PKMYT1
# [18] = tested on: PKN1
# [19] = tested on: PKN2
# [20] = tested on: PLK1
# 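Note: KINOMEscan kinase panel screen.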
SMILES,%Inh [1] [%],%Inh [2] [%],%Inh [3] [%],%Inh [4] [%],%Inh [5] [%],%Inh [6] [%],%Inh [7] [%],%Inh [8] [%],%Inh [9] [%],%Inh [10] [%],%Inh [11] [%],%Inh [12] [%],%Inh [13] [%],%Inh [14] [%],%Inh [15] [%],%Inh [16] [%],%Inh [17] [%],%Inh [18] [%],%Inh [19] [%],%Inh [20] [%]
C[C@@H]1CC[C@@H](C(=O)Nc2ccccc2)CN1c1cc(-c2ccc3c(N)n[nH]c3c2)nc(N)n1 [GSK2286062],0,0,0,0,2,0,0,31,0,4,0,18,3,4,0,0,16,0,0,0
CC(C)(C)c1ccc2nccc(Nc3cccc(O)c3)c2c1 [GW856795],25,0,0,3,33,0,42,7,0,0,29,40,8,7,90.5,0,0,0,0,0
NCCCC(NC(=O)c1cc(Br)c(-c2ccnc3[nH]ccc23)s1)c1ccccc1.O=C(O)C(F)(F)F.O=C(O)C(F)(F)F (centres unmarked) [GSK1287544],0,0,100,0,0,0,0,59,93,22,72,42,60,28,99.4,99.2,0,18,58,0
Cl.Cl.NCC(NC(=O)c1cc(-c2ccccc2)c(-c2ccnc3[nH]ccc23)s1)c1ccccc1 (centres unmarked) [GSK1321561],0,0,0,0,4,0,0,0,0,0,8,50,14,7,98.3,97,3,25,19,5
COc1cc(Nc2nccc(N3CCC(NC(=O)Nc4cccc(C(C)=O)c4)C3)n2)cc(OC)c1OC (centres unmarked) [GSK1379753],0,5,0,46,20,78,0,0,0,0,0,46,5,86,0,0,0,0,0,0
Cl.NC(=O)c1cccc(Nc2nccc(Nc3ccc(Oc4c(Cl)cccc4Cl)c(Cl)c3)n2)c1 [GW659009],0,0,0,4,0,0,0,13,0,4,0,19,97.4,64,0,0,0,59,0,0
Cl.Cl.NCC(C(=O)Nc1cc(Br)c(-c2ccnc3[nH]ccc23)s1)c1ccccc1 (centres unmarked) [GSK1269851],0,0,0,0,0,9,0,19,0,0,55,38,74,1,97.2,93.6,0,100,15,0
c1ccc(-c2n[nH]cc2Nc2ccnc3ccccc23)nc1 [GW694077],15,0,0,0,14,95.7,0,81,7,79,10,73,54,72,0,0,0,7,0,0
O=C(Nc1cccc(-c2nn3ccccc3c2-c2ccnc(Nc3cccc(C(F)(F)F)c3)n2)c1)c1c(F)cccc1F [GSK292658],22,0,0,0,0,8,1,0,0,0,0,0,5,10,0,13,0,11,0,0
Oc1cc(Nc2ccnc3cc(I)ccc23)ccc1F [GW552771],0,0,0,19,0,20,13,8,0,0,8,13,0,30,0,0,0,19,0,0
